High-throughput results (PubChem BioAssay)
Shown are actives, neighbours in structure and some others; about 1.3% of the full set was active somewhere.
VHR inh abs – VHR1 phosphatase inhibitors, primary screen, biochemical, absorbance, uHTS. Dual specificity protein phosphatase 3 (Homo sapiens), P51452. recombinant VHR phosphatase, pNPP absorbance. inhibition, % at 13.3 µM. actives 0.52% (n = 290,000). AID 1654, 2009; in the data active means inhibition above about 50%
Target sequence (P51452 whole entry, looked up): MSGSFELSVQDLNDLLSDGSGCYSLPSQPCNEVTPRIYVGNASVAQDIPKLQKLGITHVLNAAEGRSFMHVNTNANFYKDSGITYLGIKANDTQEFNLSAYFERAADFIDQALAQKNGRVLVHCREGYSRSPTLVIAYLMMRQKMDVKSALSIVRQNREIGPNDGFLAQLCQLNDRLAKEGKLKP
Vc quorum ag – inducers of Vibrio cholerae quorum light production without autoinducers, primary screen, BH1578 luxS cqsA deficient, single point. activation, % at 18.7 µM. V. cholerae BH1578 lux reporter, luminescence, 6 h. actives 0.16% (n = 350,000); in the data active means activation mostly above about 9.7%, no sharp cut-off
TcdB GH inh – TcdB glycohydrolase inhibitors, primary screen, biochemical, single point, plate reader; Toxin B (Clostridioides difficile), P18177; actives 0.24% (n = 350,000); TcdB glycohydrolase enzymatic assay; AID 652162, 2013; inhibition, % at 9.99 µM; in the data active means inhibition above about 10%
SSB-PriA inh – inhibitors of Klebsiella pneumoniae PriA binding to SSB C-terminal tail, primary screen, biochemical, AlphaScreen; PriA–SSB C-terminal tail interaction (Klebsiella pneumoniae); AlphaScreen SSBct-PriA binding, biotinylated peptide; inhibition, % at 33 µM; actives 0.6% (n = 430,000); AID 1272365, 2023; in the data active means inhibition mostly above about 37%, no sharp cut-off; inactive means mostly below about 20%;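 further: plate controls were negative control peptide for no effect and reference peptide for full effect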
CCHFV vOTU inh – CCHFV vOTU protease inhibitors, primary screen, biochemical, Pep-AMC substrate, fluorescence | Crimean-Congo hemorrhagic fever virus L polyprotein viral ovarian tumor (vOTU) protease … | inhibition, % at 11.5 µM | actives 0.55% (n = 370,000) | AID 651958, 2012; in the data active means inhibition above about 30%; further: 0% = vehicle wells with enzyme and 100% = no enzyme wells
3CLpro inhibitor – SARS-CoV 3CLpro protease inhibitors, primary screen, biochemical, quenched FRET; inhibition, % at 6 µM; recombinant SARS-CoV 3CLpro, quenched FRET peptide cleavage; Replicase polyprotein 1ab (Severe acute respiratory syndrome coronavirus), P0C6X7; actives 0.14% (n = 290,000); AID 1706, 2009; in the data active means inhibition above about 12%
The depositor's hits bear a star; i = inactive; . = not tested or not shown; + = active, no number.

SMILES	VHR inh abs	Vc quorum ag	TcdB GH inh	SSB-PriA inh	CCHFV vOTU inh	3CLpro inhibitor
Nc1ccc(Sc2ccc([N+](=O)[O-])cc2)cc1	31	0	4	20	15	0
O=C(CN1CCN(c2nccn2-c2ccccc2F)CC1)N1CCc2ccccc21	.	.	.	44*	.	.
CN(CCC#N)C(=O)CSc1nnc(-c2ccco2)n1N	51*	2	0	3	-14	-2
CCCC[n+]1ccn(C2=C([O-])c3ccccc3C(=O)C2=NS(=O)(=O)c2ccc(Br)cc2)c1	.	.	.	4	.	.
Nc1ccccc1C(=O)NN=C1C2CN3CCN(C2)CC1(c1ccccc1)C3	.	.	.	-16	.	.
CC(C)CNC(=O)c1nn2c(C(F)(F)F)cc(-c3cc(Br)cs3)nc2c1Br	.	.	.	4	.	.
O=C(O)c1cc(N2CCCC2)ccn1	.	i	-13	-3	-6	.
CCOc1ccccc1-n1c(=S)sc2c(=O)n(-c3ccc(F)cc3)c(SCC(=O)O)nc21	27	1	20*	2	-1	0
CCc1cc2c(=O)[nH]c(-c3ccccn3)nc2s1	7	i	2	66*	-16	2
CCOC(=O)c1nn(-c2ccccc2)c(=O)c2c(N)scc12	5	i	.	0	37*	-3
CCS(=O)(=O)c1ccccc1C(=O)Nc1ccccc1-c1nc2ccccc2s1	.	.	.	-15	.	.
CCCCc1ccc(NC(=S)Nc2ccc(Nc3ccc(OC)cc3)cc2)cc1	-13	-1	.	84*	4	2
Cc1cc(Br)ccc1N=C1C(=O)Nc2ccccc21	27	-1	0	-2	-4	1
COc1cccc(NC2=Nc3cccc4cccc2c34)c1	17	0	2	41*	1	3
Nc1ccc(Nc2ccccc2N)cc1	5	1	.	91	18	3
C=CCN1C(=O)C(C)(C)COc2cc(NS(=O)(=O)c3cc(C)c(OCC)c(C)c3)ccc21	.	.	.	-3	.	.
COc1ccc2oc(C(=O)NCC3CCCO3)c(C)c2c1 (stereo unspecified)	52*	-1	3	-26	-1	-6
O=C(Nc1ccc(S(=O)(=O)N2CCCC2)cc1)C(c1ccccc1)c1ccccc1	.	.	.	-19	.	.
C/C(=N\Nc1ccc([N+](=O)[O-])cc1)c1cccc(N)c1	18	3	15*	.	14	4
O=c1c([N+](=O)[O-])c(N2CCCCC2)c2ccccc2n1-c1ccccc1	8	+	.	-7	.	-4
Cc1ccc(NC(=O)Cn2nc(-c3ccccc3)c3sc(N4CCCC4)nc3c2=O)cc1Cl	.	.	.	14	.	.
CCc1cc(=O)[nH]c(-n2nc(C)cc2N)n1	.	.	.	93*	.	.
COc1ccc2cc(C(=O)NCc3ccccc3-c3ccsc3)[nH]c2c1	.	.	.	15	.	.
N#Cc1nc(COc2ccccc2)oc1N1CCCC1	21	i	.	14	8	5
C=CCn1c(O)c(C2=c3ccccc3=NC2=O)c2ccccc21	60*	-1	0	-18	2	-5
SMILES	VHR inh abs	Vc quorum ag	TcdB GH inh	SSB-PriA inh	CCHFV vOTU inh	3CLpro inhibitor
CCCN1CCCc2cc(CCNS(=O)(=O)c3cc(C)c(C)cc3OC)ccc21	.	.	.	60*	.	.
Cc1nc2[nH]c(=S)[nH]c(=O)c2nc1C	.	i	2	-2	-14	.
Cc1cc(NC(=O)C2CC(c3ccc(F)cc3)=NO2)n(-c2ccccc2)n1 (stereo unspecified)	50*	i	4	-9	-5	-3
CC(C)c1cc(NCCOCCO)n2c(nc3ccccc32)c1C#N	2	i	0	39*	-220	1
COC(=O)c1ccc(/C=C2\CCn3c2nc2cc(C(=O)O)ccc2c3=O)cc1	-9	-1	.	0	.	-1
Cc1c(Cl)cccc1NC(=O)CSc1nnc(-c2cccnc2)n1N	.	.	.	-23	.	.
COCCN=c1scc(-c2ccccc2)n1N=Cc1c[nH]c2ccccc12	.	.	.	51*	.	.
CCn1c(C)cc(O)c([C@H](c2cccnc2)N2CCC(Cc3ccccc3)CC2)c1=O	.	.	.	-12	.	.
CCCN1CCCc2cc(CCNC(=O)C(C)(C)C)ccc21	.	.	.	51*	.	.
CC1CCCN(S(=O)(=O)c2ccc(C(=O)Nc3nnc(Cc4cccs4)o3)cc2)C1 (stereo unspecified)	.	.	.	37*	.	.
CSc1ccccc1C(=O)Nc1nnc(Cc2cccs2)o1	.	.	.	45*	.	.
CC(O)(CNC(=O)C(=O)NCc1ccc(Cl)cc1)c1ccc(-c2ccccc2)cc1 (stereo unspecified)	.	.	.	-7	.	.
CCOC(=O)CSc1nnc(CSc2nc(N)c3c(C)c(C)sc3n2)n1-c1ccccc1	54*	0	0	4	3	2
Oc1ccc(N=Cc2c[nH]c3ccccc23)cc1	.	.	.	46*	.	.
CN(c1ccccc1)S(=O)(=O)c1cccc(C(=O)NCCc2ccc(O)c(O)c2)c1	9	-1	15*	5	-1	1
CC(C)CS(=O)(=O)C1CN(C(=O)c2ccc3c(c2)OCO3)C1	.	.	.	-4	.	.
CCc1cc(C(=O)N2CCCC(CCC(=O)N3CCN(c4ccccn4)CC3)C2)no1 (stereo unspecified)	11	-2	1	4	21	1
CC(C)(C)c1ccc(Cn2cnc(-c3ccc([N+](=O)[O-])cc3)c2)cc1	-12	0	0	7	20	2
CCOc1cc(/C=N\n2nnnc2N)ccc1O	20	2	23*	.	17	0
CC(=O)N1CCC(N(CCCOC(C)C)S(=O)(=O)c2ccc([N+](=O)[O-])cc2)CC1	53*	i	2	-8	4	-8
CCCCC(=O)NCCOc1ccc2nnc(-c3ccc(F)cc3)n2n1	.	.	.	-11	.	.
O=C(NCc1ccco1)/C(=C/c1ccco1)NC(=O)c1ccc(Br)o1	-2	0	-2	-11	-17	-1
OCCCCNCc1ccc(OCc2ccccc2)cc1	52*	-1	.	11	4	1
CC1(C)CC(=O)C2=C(C1)NC1=C(C(=O)c3ccccc31)C2c1ccc(O)cc1 (stereo unspecified)	10	0	.	50*	2	-5
O=C(CCc1ccccc1)Nc1ccccc1[N+](=O)[O-]	36	i	.	15	5	0
